Hits are enriched below; roughly 19% of the tested compounds scored in any of these assays.
HT1080 IDH1KD tx: qHTS for induction of synthetic lethality in tumor cells producing 2HG: qHTS for the HT-1080-IDH1KD cell line; actives 2% (n = 360,000); Potency, µM (doses to about 46.1 µM), most hits filed as cytotoxic; HT-1080 IDH1 knockdown viability, ATP luminescence, 48 h; AID 686971, 2013
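% activity derives from luminescence (CellTiter-Glo), normalised to DMSO and no-cell wells. HT-1080-IDH1KD cells, 750/well, had 48 h compound exposure at 37 °C.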
TDP1 cell CPT: qHTS for Inhibitors of human tyrosyl-DNA phosphodiesterase 1 (TDP1): qHTS in cells in presence of CPT. chicken DT40 Tdp1-/-;hTDP1 cells + 20 nM CPT, ATP luminescence, 48 h. AID 686979, 2013. actives 12% (n = 420,000). Potency, µM (doses to about 46.2 µM), usual class: inhibitors; note: nearly all actives have a fitted effect of over 55% in size
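Chicken DT40 Tdp1-/- cells complemented with human TDP1, 400 cells/well, exposed to compounds plus 20 nM camptothecin for at least 48 h at 37 C; viability read as ATP content by CellTiter-Glo luminescence.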
HT1080NT lethal: qHTS for induction of synthetic lethality in tumor cells producing 2HG: qHTS for the HT-1080-NT fibrosarcoma cell line; actives 1.6% (n = 360,000); HT-1080-NT fibrosarcoma viability, CellTiter-Glo ATP luminescence, 48 h; Potency, µM (titrated, usually from 46.1 µM), usual class: cytotoxic;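 note: NT is the 2HG producing partner of a matched IDH1 knockdown line; nearly all actives have a fitted effect of over 55% in size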
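Toxicity toward the 2HG-producing NT line was scored as %Activity, normalised to DMSO and no-cell wells, from CellTiter-Glo luminescence after 48 hours' treatment.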
IL1B secr inh: qHTS for Inhibitors of Inflammasome Signaling: IL-1-beta AlphaLISA Primary Screen | THP-1 LPS/ATP IL-1B secretion, AlphaLISA, 16 h; stronger effect = lower value | activity change, % at 57.5 µM | actives 4.7% (n = 360,000) | AID 743279, 2014; in the data active = activity change below about -50%; inconclusive = mostly about -30% to -49%
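THP-1 cells pretreated 1 hr with compounds (up to 57.5 uM final), then stimulated with LPS (250 ng/mL final) plus ATP (1.25 mM final); secreted IL-1B measured by AlphaLISA after 16 hr, decreased signal indicating inhibition.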
DT40 TDP1 no CPT: qHTS for Inhibitors of human tyrosyl-DNA phosphodiesterase 1 (TDP1): qHTS in cells in absence of CPT; DT40 Tdp1-/- hTDP1 cells, no CPT, ATP luminescence, 48 h; Potency, µM (highest dose often 46.2 µM), actives largely listed as inhibitors; actives 15% (n = 420,000); AID 686978, 2013; note: nearly all actives have a fitted effect of over 55% in size
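Growth kinetics read by CellTiter-Glo luminescence after ≥48 hr at 37 °C. Cells: DT40 Tdp1-/- stably carrying human TDP1, 400 per well, compound exposure in the absence of CPT (DMSO vehicle).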
A number is an active result; - = inactive; ? = inconclusive; . = no result given; [ ] = remark or other dose. Unless noted, calls come from the whole dose curve; as a rule, active = well fitted curve in the direction sought with a large enough effect; inconclusive = small, poorly fitted or top-dose-only effect, or another doubt; inactive = no such curve, though single readings can be large; an effect the other way counts as inactive or inconclusive.

SMILES | HT1080 IDH1KD tx | TDP1 cell CPT | HT1080NT lethal | IL1B secr inh | DT40 TDP1 no CPT
CC1CCCCN1S(=O)(=O)c1ccc(C(=O)Nc2sc3c(c2C(N)=O)CC(C)(C)NC3(C)C)cc1 (stereo not given) | . | 26µM | . | . | ?
Cc1ccc(S(=O)(=O)Oc2ccc3c(c2)O/C(=C\c2cccnc2)C3=O)cc1 | - | ? | -[9.24 µM] | - | 20.6µM
CC(C)N1C(=O)CCC1C(=O)NCc1ccco1 (stereo not given) | - | - | - | - | -
COc1ccc(-c2cc(C(=O)N3CCC3)c3ccccc3n2)cc1OC | - | - | - | - | -
Cc1ccccc1/C=N/n1c(-c2cc(-c3ccccc3)n[nH]2)n[nH]c1=S | - | ? | - | - | 16µM
CCc1cc(Cn2nc(-c3ccccc3)cc2C(=O)NCc2ccccc2OC)on1 | - | ? | - | ? | 21µM
Cc1cc(C)cc(COn2ccnc2)c1 | - | - | - | - | ?
c1ccc(CCN2CCN(c3ncnc4c3cnn4-c3ccccc3)CC2)cc1 | - | 23µM | - | - | 18µM
CC(C)(C)n1nnnc1C(c1ccccc1)N1CCN(CCN2CCOCC2)CC1 (stereo not given) | - | - | - | - | -
O=C(NCC(Cl)c1ccc2ccccc2c1)c1c(F)cccc1F (stereo not given) | - | - | - | - | -
Cc1ccc(O)c(C(=O)c2cc(C#N)c(=O)n(C(C)c3ccccc3)c2)c1 (stereo not given) | - | ? | - | - | 14.6µM
Cc1ccc(C(=O)NNC(=O)c2ccco2)cc1 | - | - | - | - | -
Cc1ccc(-c2ccc(C(=O)NCc3ccccc3)o2)c2ccccc12 | - | 23.1µM | - | - | ?
O=C1NC2(CCCCC2)C(=O)N1Cc1cccc(C(F)(F)F)c1 | - | - | - | - | -
Cc1onc(-c2ccccc2)c1C(=O)N1CCCC(C(F)(F)F)C1 (stereo not given) | - | ? | - | - | -
CCO[C@H]1OC(C(=O)NC2CC2)=C[C@@H](c2ccccc2)[C@@H]1CCCO | ? | ? | ? | - | ?
COc1ccc(S(=O)(=O)NCc2cccnc2)cc1Br | 16µM | 4.6µM | - | - | 5.8µM
O=c1cc(-c2ccccc2)nc(SCCOc2ccccc2Cl)[nH]1 | - | - | - | - | -
COc1ccc(CCNC(=O)c2nc(SCc3ccc(C)cc3)ncc2Cl)cc1OC | . | 11.6µM | . | . | 10.3µM
O=c1nccc(N/N=C/c2ccccc2O)[nH]1 | ? | 0.23µM | 1.2µM | - | 0.33µM
CN(C)c1ccc(C(C(=O)NC2CCCC2)N(C(=O)c2ccco2)C2CC2)cc1 (stereo not given) | - | - | - | - | ?
O=C(NNc1cc(C(F)(F)F)nc2ccccc12)Nc1cccc(Cl)c1 | 20.6µM | ? | ? | -88.5 | 16.4µM
Cn1c(=O)nc2n(Cc3ccccc3)c3cccc(Cl)c3cc-2c1=O | - | ? | - | - | 29µM
Cc1ccc(Cl)c(NC(=O)COC(=O)c2ccccc2C(=O)c2ccc(Cl)c([N+](=O)[O-])c2)c1Cl | ? | - | ? | -105 | 10µM
CCCc1cc(=O)[nH]c(SCc2nc3ccc([N+](=O)[O-])cc3[nH]2)n1 | 14.6µM | ? | 9.2µM | - | ?
COc1ccc(OCCNC(=O)C2(C)CCN2Cc2ccc3ccccc3c2)cc1 (stereo not given) | ? | 29µM | ? | - | 16µM
C1=C(CN2CCOCC2)COc2c1cccc2OC[C@@H]1CNCCO1 | . | - | . | . | -
O=C(NNc1nccc(C(F)(F)F)n1)Nc1cccc(Cl)c1 | - | - | - | - | -
O=C(NCCN1Cc2ccccc2OC(c2ccsc2)C1)c1cncs1 (stereo not given) | . | -[9.04 µM] | . | . | -

Source: PubChem
